Consider 5 molecules from PubChem BioAssay.

SMILES strings stand for the structures. Records with an inconclusive call do not appear. Activity calls are given as the source filed them.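 How the source made its calls, unless noted: active means RAM network inhibition above 8.4% in each of two replicates, 3 SD over the compound average; inconclusive means above 8.4% inhibition in only one replicate; inactive means 8.4% inhibition or less in each replicate.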

A short description of assay [1]: Her2 expression decrease, cell viability multiplex – SKBR3 breast tumor cells, AlphaScreen, ATP viability, primary screen (AID 461;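 active means Her2 level under about 52% in both replicate screens, with viability over 70% of control, limit read from the data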;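 on Her2 level: lower value means less Her2 protein in the cells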;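 on viability: percent of carrier control wells set as 100% viability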). Particulars: SKBR3 Her2 protein level, 18-24 h, measured here: SKBR3 viability, ATP luminescence, at 10 µM. For orientation: In Alpha technology, singlet oxygen from a donor bead excites a nearby acceptor bead.
In assay [2] the target is Receptor tyrosine-protein kinase erbB-2 (Homo sapiens) (UniProt P04626). The assay is described as above. Particulars: 18-24 h, at 10 µM, stronger effect = lower value.
Receptor tyrosine-protein kinase erbB-2 (Homo sapiens), sequence (P04626 whole entry, looked up): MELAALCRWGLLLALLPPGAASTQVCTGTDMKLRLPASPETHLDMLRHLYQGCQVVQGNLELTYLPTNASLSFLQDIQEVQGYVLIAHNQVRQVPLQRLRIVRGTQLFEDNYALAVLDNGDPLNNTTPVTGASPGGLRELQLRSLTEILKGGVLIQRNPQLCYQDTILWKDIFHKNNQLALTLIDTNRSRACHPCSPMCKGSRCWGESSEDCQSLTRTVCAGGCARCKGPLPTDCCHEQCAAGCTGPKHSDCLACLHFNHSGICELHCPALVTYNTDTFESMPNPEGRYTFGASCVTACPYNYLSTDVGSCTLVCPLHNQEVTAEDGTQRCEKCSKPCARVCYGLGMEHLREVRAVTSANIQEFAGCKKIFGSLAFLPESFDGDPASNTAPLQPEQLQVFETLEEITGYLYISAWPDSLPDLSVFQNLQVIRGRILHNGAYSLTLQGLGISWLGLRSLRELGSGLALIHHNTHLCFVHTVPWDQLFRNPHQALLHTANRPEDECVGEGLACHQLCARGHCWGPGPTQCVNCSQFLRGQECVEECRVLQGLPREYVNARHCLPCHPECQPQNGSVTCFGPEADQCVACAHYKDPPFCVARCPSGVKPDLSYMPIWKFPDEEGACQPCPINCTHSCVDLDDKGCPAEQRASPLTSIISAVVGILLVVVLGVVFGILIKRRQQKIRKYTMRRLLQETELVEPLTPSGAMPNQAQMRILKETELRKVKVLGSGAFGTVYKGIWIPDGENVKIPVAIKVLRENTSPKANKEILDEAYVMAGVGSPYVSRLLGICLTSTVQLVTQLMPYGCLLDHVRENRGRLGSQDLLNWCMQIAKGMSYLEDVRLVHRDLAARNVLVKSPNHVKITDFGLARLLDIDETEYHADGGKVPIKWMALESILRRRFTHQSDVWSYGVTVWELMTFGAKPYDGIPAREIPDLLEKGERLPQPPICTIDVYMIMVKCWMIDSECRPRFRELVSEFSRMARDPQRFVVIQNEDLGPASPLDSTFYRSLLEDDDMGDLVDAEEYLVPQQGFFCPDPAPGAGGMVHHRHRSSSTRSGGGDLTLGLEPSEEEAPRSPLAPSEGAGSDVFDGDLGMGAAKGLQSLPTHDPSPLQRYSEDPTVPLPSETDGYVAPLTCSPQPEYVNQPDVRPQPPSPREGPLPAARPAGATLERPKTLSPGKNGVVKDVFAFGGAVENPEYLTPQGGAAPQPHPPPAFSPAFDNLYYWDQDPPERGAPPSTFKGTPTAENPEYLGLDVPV
A short description of assay [3]: reduced viability of SK-BR-3 breast cancer cells – cell-based, 24 h, human, pilot screen (AID 572;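 active means viability at or below 10% of carrier control in both of two separate runs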;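 further: compound exposure lasted between 18 and 24 h rather than exactly 24 h; 100% = carrier-treated control wells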). Particulars: SK-BR-3 viability, CellTiter-Glo luminescence, at 10 µM, stronger effect = lower value. In general terms: Cellular ATP, detected with luciferase, serves as a proxy for viable cell number.
Assay [4] can be described thus: HUVEC growth inhibition – cell-based, human, primary screen (AID 575;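 active means viability at or below 30% in both replicate assays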;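 further: 100% = median of untreated cell wells with 0.1% DMSO on each plate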). Particulars: HUVEC proliferation, CellTiter-Glo luminescence, 72 h; at 10 µM; stronger effect = lower value.
Assay [5] is described as follows: H69AR cell proliferation blockers – human, duplicate replicates, primary screen (AID 580;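 active means viability at or under a set limit in both replicates, limit being median viability minus 3 SD, cut at about 48% in these data, passing the limit was not always enough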;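 further: 100% = mean luminescence of untreated wells and 0% = no signal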). To be noted: H69AR lung tumor cells viability, ATP luminescence, 72 h; at 10 µM; stronger effect = lower value.
Assay [6] can be described thus: MRP1 drug-resistance reversers in H69AR cells – cell-based, doxorubicin co-treatment, pilot screen (AID 601;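 active means viability loss from added drug above about 55%, and viability with drug at most 40%, in both replicates, limit read from the data, passing the limit was not always enough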). Particulars: CellTiter-Glo, 72 h, at 10 µM; for differential viability (reversal): stronger effect = higher value.
Assay [7] is described as follows: yeast transport mutant growth inhibition pilot in 384-well plates, post-Golgi transport modulator project (AID 636; in the data active means inhibition above about 31%). Particulars: absorbance 615 nm, about 18 h, stronger effect = higher value.
Assay [8] in a line: growth suppression of yeast trafficking mutant, preliminary HTS, modulators of trafficking downstream of Golgi apparatus project, 1536-format plate, OD 615 nm (AID 637; in the data active means inhibition above about 30%). To be noted: yeast transport mutant growth, absorbance 615 nm, 18 h; stronger effect = higher value.
Assay [9] is described as follows: S. cerevisiae growth inhibition in permissive medium (OD615), pilot counter-assay for S. cerevisiae lifespan shortening project, permissive growth control (AID 705;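 active means growth inhibition above 25% in both replicates, a cutoff set 3 SD above the mean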). Particulars: OD615, 24 h, at 10 µM, stronger effect = higher value.
Assay [10] can be described thus: S. cerevisiae growth inhibition in restrictive medium, OD615, pilot screen, restrictive growth control, yeast lifespan reduction project (AID 706;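 active means growth inhibition above a set limit, 3 SD over mean compound inhibition, in both replicates, cut at about 43% in these data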;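 further: modified DeaD lifespan yeast strain shifted to restrictive glucose medium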). To be noted: OD615, 48 h, at 10 µM, stronger effect = higher value.
Assay [11] can be described thus: doxorubicin toxicity protection in MRP-1 cells – H69AR cells, CellTiter-Glo, duplicate, MRP-1 activator project, pilot screen (AID 807;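 active means viability increase at or above a cutoff of the median across tested compounds plus 3 SD, cut at about 8.5% in these data, passing the limit was not always enough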;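 further: compound pretreatment 18-22 h then 72 h combined with doxorubicin; 0% = doxorubicin alone and 100% = vehicle without doxorubicin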). Particulars: H69AR viability with doxorubicin, CellTiter-Glo luminescence; at 10 µM; stronger effect = higher value.
Assay [12] is described as follows: viability of HCT116 without oncogenic beta-catenin – human colon tumor cells, pilot screen (AID 823;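 active means cell viability at or below a set limit in both duplicate runs, the limit being the all-compound median minus 4 SD, cut at about 23% in these data, passing the limit was not always enough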;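 further: 0% = wells killed by 20 µM Hyamine and 100% = untreated DMSO cell wells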). Particulars: HCT116 beta-catenin knockout viability, CellTiter-Glo, 60 h; at 10 µM; stronger effect = lower value.
A short description of assay [13]: viability of PTEN-null HCT116 cells – cell-based, HCT116 clonal line, CellTiter-Glo, pilot screen (AID 824;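 active means viability at or below 27.92% in each of two runs, the all-compound median minus 4 SD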;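 further: 0% = 20 µM Hyamine control and 100% = vehicle cell control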). Particulars: HCT116 PTEN-deleted viability, 60 h, at 10 µM, stronger effect = lower value.
Assay [14] is described as follows: RAM pathway blockade in budding yeast – dse1pr::URA3 reporter, 5-FOA selection, pilot screen (AID 869;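 active means inhibition over a set limit, the all-compound mean plus 3 SD, in both replicate runs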;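 further: 0% = DMSO wells with no growth and 100% = 10 µM 1-NA-PP1 with full growth; RAM network block rescues cells from 5-FOA so hits raise OD615 growth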). Particulars: S. cerevisiae dse1pr::URA3 5-FOA growth, OD615, 2 d; at 10 µM; stronger effect = higher value; strain carries analog-sensitive mutant Cbk1 kinase.
Assay [15] is described as follows: RAM signaling pathway blockade in yeast – S. cerevisiae, Pdr1DBD-CYC8 efflux-inhibited sensitized strain, primary screen (AID 1298).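 Further: 0% = DMSO untreated cells without growth and 100% = 10 µM 1-NA-PP1 full growth; higher means more yeast growth rescued from 5-FOA killing.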 To be noted: S. cerevisiae cbk1-as DSE1-URA3 strain, 5-FOA growth OD615, 2 d; at 50 µM; stronger effect = higher value.
[16] abbreviates: H69AR cells + 2 uM doxorubicin, measured here: viability with 2 uM doxorubicin, stronger effect = lower value.
Where [17] appears, read: H69AR cells, compound alone cytotoxicity.

What is called viability is a read-out of living cells in per cent, often relative to untreated cells. The term inhibition denotes the drop in the measured response relative to a control, in per cent. With `Cc1cn2c(-c3ccc(Cl)cc3)nnc2s1`, the viability in assay [1] is 96%; in assay [3] it was 96% (inactive); in assay [4] it was 74.7% (inactive); in [5] it was 95.2% (inactive); in assay [6] (setting [16]), 99.1%; in assay [6] (setting [17]) it was 95.2%. In addition, the results for the viability in assay [12] and in assay [13] were 97.6% (inactive) and 90.3% (inactive), respectively. Further, in assay [2], the Her2 level is 92.5% (inactive). The differential viability (reversal) in assay [6] (H69AR cells + 2 uM doxorubicin) is -3.87% (inactive). The figures for the inhibition in [7], in [8] and in [14] were -3.87% (inactive), 4.67% (inactive) and 2.66% (inactive), respectively. In addition, the growth inhibition in [9] was -8.55% (inactive); in assay [10], 16.2% (inactive). Also, in [11], the viability increase was -0.6% (inactive). In addition, in [15], the RAM network inhibition is 4.88% (inactive).

For the molecule `COC(=O)C1(C#N)C(c2ccccc2)C1(C(=O)OC)C(=O)OC` (stereo not given), the viability is 117% in assay [1]; 117% (inactive) in assay [3]; 105% (inactive) in [4]; 102% (inactive) in assay [5]; 90.8% in [6] (setting [16]); 102% in assay [6] (setting [17]). Also, the viability in assay [12] is 77.4% (inactive); in assay [13], 97.7% (inactive). Also, the Her2 level in assay [2] is 90% (inactive). Besides, the differential viability (reversal) in [6] (H69AR cells + 2 uM doxorubicin) is 11.3% (inactive). In addition, the inhibition in assay [7] is -3.47% (inactive); in assay [8], 0.65% (inactive); in assay [14], 1.43% (inactive). Moreover, the growth inhibition in [9] was -6.71% (inactive); in assay [10], -6.54% (inactive). Also, the viability increase in assay [11] is -1.92% (inactive). Further, the RAM network inhibition in [15] was 2.51% (inactive).

`COC(=O)C(C#N)C(=C1C(=O)CC(C)(C)CC1=O)c1ccc(O)cc1` (stereo not given): the viability in assay [1] is 90%; in [3] it was 90% (inactive); in assay [4], 96.5% (inactive); in assay [5], 92% (inactive); in [6] (setting [16]), 95.6%; in [6] (setting [17]), 92%. The figures for the viability in assay [12] and in assay [13] were 97.5% (inactive) and 101% (inactive), respectively. The Her2 level in assay [2] is 92.5% (inactive). The differential viability (reversal) in assay [6] (H69AR cells + 2 uM doxorubicin) is -3.63% (inactive). Also, the values for the inhibition in assay [7], in assay [8] and in assay [14] were 0.9% (inactive), -1.17% (inactive) and 1.16% (inactive), respectively. The growth inhibition is -1.85% (inactive) in assay [9] and 0.91% (inactive) in assay [10]. The viability increase in assay [11] was 0.99% (inactive). For the same molecule, the RAM network inhibition in assay [15] was 2.01% (inactive).

For `COC(=O)Cn1c(=O)c2c(nc3n2CC(C)CN3c2ccc(C)c(C)c2)n(C)c1=O` (stereo not given), the viability is 90.5% in assay [1]; 90.5% (inactive) in assay [3]; 93.2% (inactive) in assay [4]; 85.5% (inactive) in [5]; 69.7% in assay [6] (setting [16]); 85.5% in [6] (setting [17]). Also, the values for the viability in assay [12] and in [13] were 97.9% (inactive) and 91.1% (inactive), respectively. Besides, the Her2 level in assay [2] was 89% (inactive). The differential viability (reversal) in assay [6] (H69AR cells + 2 uM doxorubicin) was 15.8% (inactive). Also, the inhibition in [7] is -9.47% (inactive); in [8], -3.5% (inactive); in [14], 1.25% (inactive). Besides, the results for the growth inhibition in [9] and in assay [10] were -5.87% (inactive) and 0.135% (inactive), respectively. Moreover, the viability increase in assay [11] is -0.75% (inactive). Moreover, the RAM network inhibition in [15] was 4.14% (inactive).

Take `Oc1ccc2ccccc2c1CN1CCN(c2ccccc2F)CC1`: the viability in assay [1] was 110%; in assay [3], 110% (inactive); in [4], 90.1% (inactive); in assay [5], 76.6% (inactive); in assay [6] (setting [16]), 73.5%; in assay [6] (setting [17]) it was 76.6%. Besides, the values for the viability in assay [12] and in [13] were 95.4% (inactive) and 93.9% (inactive), respectively. In addition, the Her2 level in assay [2] is 90% (inactive). In addition, the differential viability (reversal) in assay [6] (H69AR cells + 2 uM doxorubicin) is 3.1% (inactive). Also, the results for the inhibition in assay [7], in assay [8] and in [14] were -3.47% (inactive), -0.33% (inactive) and 0.72% (inactive), respectively. In addition, the figures for the growth inhibition in [9] and in assay [10] were -13.8% (inactive) and -10.6% (inactive), respectively. In assay [11], the viability increase is -5.72% (inactive). Besides, the RAM network inhibition in [15] was 0.16% (inactive).
